VP16 counter = counter-screen for ROR gamma inhibitors: Gal4-VP16 reporter. Potency, µM (doses to about 53.6 µM), inactives show at the top dose activity, negative = inhibition, hits mostly inhibitors. Drosophila S2 Gal4-VP16 UAS-luciferase, luminescence, 20 h. hit rate 3.5% among 310,000;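 also: Gal4-VP16 expression switched on by copper sulfate through the metallothionein promoter; nearly all actives have a fitted effect of over 50% in size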
Luc counter = blocks Kinase-Glo luciferase, a counter-screen artifact; Kinase-Glo luciferase, ATP luminescence, 8 min; hit rate 0.28% among 200,000; AID 1379; Q27757; Potency, µM (top dose mostly 38.3 µM), for inactives: at the highest dose activity change, negative = inhibition, usual class: inhibitors; also: nearly all actives have a fitted effect of over 60% in size
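Recombinant Kinase-Glo luciferase, 10 uM ATP (linear range), luciferin; imidazole pH 7.2 / KCl / MgCl2 / Tween / BSA buffer; 8 min RT; luminescence.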
RORgamma inh = ROR gamma (mouse) transcription inhibition | P51450 | Drosophila S2 Gal4-RORgamma UAS-luciferase reporter, 20 h | Potency, µM (titrated, usually from 53.6 µM), inactives show top-dose activity change, negative = inhibition, usual class: inhibitors | hit rate 5.4% among 310,000 | AID 2551; also: nearly all actives have a fitted effect of over 60% in size
Target sequence (P51450 whole entry, looked up, the tested form may be a part): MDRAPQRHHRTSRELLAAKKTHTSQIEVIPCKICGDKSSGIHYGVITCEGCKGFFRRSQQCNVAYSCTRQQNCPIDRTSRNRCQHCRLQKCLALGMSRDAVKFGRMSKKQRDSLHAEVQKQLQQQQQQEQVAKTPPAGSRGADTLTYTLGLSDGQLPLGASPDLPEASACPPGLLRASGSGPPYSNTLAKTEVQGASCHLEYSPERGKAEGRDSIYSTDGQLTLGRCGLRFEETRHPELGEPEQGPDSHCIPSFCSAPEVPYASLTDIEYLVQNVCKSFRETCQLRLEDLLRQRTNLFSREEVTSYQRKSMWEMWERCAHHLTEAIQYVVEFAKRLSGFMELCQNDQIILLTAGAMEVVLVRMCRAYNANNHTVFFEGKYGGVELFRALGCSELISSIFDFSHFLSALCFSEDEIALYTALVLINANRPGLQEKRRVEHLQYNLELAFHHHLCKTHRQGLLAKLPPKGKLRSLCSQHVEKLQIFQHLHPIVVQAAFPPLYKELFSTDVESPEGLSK
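A Gal4/UAS one-hybrid system in insect cells: metallothionein-promoter Gal4–ROR gamma fusion plus Photinus luciferase reporter. Copper sulfate 700 uM final, 20 hr ambient incubation, luminescent detection after 10 min with reagent.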
The depositor's hits bear a star; ? = inconclusive; · = no result given; [ ] = another dose, or the depositor's remark. An excerpt weighted towards active compounds, which were near 6.4% of everything screened. Calls follow the shape of the dose curve; as a rule, active = well fitted curve in the direction sought with a large enough effect; inconclusive = small, poorly fitted or top-dose-only effect, or another doubt; inactive = no such curve, though single readings can be large; an effect the other way counts as inactive or inconclusive. % is scaled to controls: 0 for no effect and ±100 for the full control effect; potency is read from the fitted curve at half-maximal effect.

SMILES	VP16 counter	Luc counter	RORgamma inh
O=C(O)c1ccc(-c2ccc(/C=N/Nc3ccc([N+](=O)[O-])cc3)o2)cc1	1%	·	24%
O=C(NCc1ccc(F)cc1)C(c1ccccc1)c1ccccc1	-3%	·	-23%
CC[C@H](C)[C@@H](NC(=O)O[C@@H]1C(=O)c2ccc(OC)cc2O[C@H]1c1cccc(C(F)(F)F)c1)C(=O)OC	5%	-1%	8%
COc1ccc(C(=O)NCc2nc3ccccc3[nH]2)cc1OC	7%	6%	-5%
Cc1ccccc1C(=O)N/N=C/c1ccccn1	?	3%	10µM*
COC(=O)C1=C[C@@H](C(=O)OC)[C@@H]2C3=C(C(=O)C2(C)C)[C@H](C)n2c(=O)n(C)c(=O)n2[C@@H]3C1	-7%	·	-1%
COc1ccc(C(=O)N2CCN(C(C)=O)CC2)cc1S(=O)(=O)N1CCOCC1	4%	1%	-14%
O=C(O)CCN1C(=O)C2C3C=CC(C3)C2C1=O (stereo not drawn)	-2%	-4%	-10%
CCCCCOc1ccc(CSc2n[nH]c(C)n2)cc1	-24%	0%	-1%
CSc1ccccc1NC(=O)C1CCN(S(C)(=O)=O)CC1	-9%	·	-11%
Cc1ccc(C2CCN(C(=S)Nc3cccc(C)c3)C2)cc1 (stereo not drawn)	-7%	·	7.9µM*
COc1cccc(-c2nc(NCc3cccnc3)c3ccccc3n2)c1	-9%	·	-23%
COc1ccc(CN(C)Cc2nc3scc(-c4ccccc4)c3c(=O)[nH]2)cc1OC	2.5µM*	0%	1.4µM*
CCOc1ccc(N2CC(C(=O)N3CCc4ccccc43)CC2=O)cc1 (stereo not drawn)	8%	·	-13%
Cc1ccc(C)c(OCC(=O)NCCNC(=O)COc2cc(C)ccc2C)c1	-6%	0%	30%
CCN(CC1CCCO1)C(=O)c1cc(COc2ccccc2SC)on1 (stereo not drawn)	-15%	·	-28%
CCOc1nc(Nc2ccccc2F)nc(OCC)n1	17%	·	24%
COc1cccc(-n2cc(-c3ccc(F)cc3)[nH]c2=S)c1	?	·	1.3µM*
O=C(O)CCc1ccc(-c2cccs2)o1	?	0%	11µM*
CCOc1ccc2nc(SC3CC(=O)N(c4ccc(OC)cc4OC)C3=O)sc2c1 (stereo not drawn)	?	-5%	7.1µM*
Cc1nc(C)c(NC(=O)OC(C)C)cc1NC(=O)OC(C)C	1%	-1%	21%
O=C(CCc1ccccc1)Nc1ccccc1C(=O)NCc1ccco1	4%	1%	?
CCOC(=O)c1cnc2c(c(C)nn2CC)c1NCCN1CCOCC1	-4%	2%	-7%
C/C(=N\Nc1nc(C)cc(-c2ccccc2)n1)c1cccc(N)c1	16µM*	·	11µM*
Cc1nc([N+](=O)[O-])cn1CC(=O)c1ccc(F)cc1	3%	·	-20%
SMILES	VP16 counter	Luc counter	RORgamma inh
O=[N+]([O-])c1cccc(-c2noc(COc3ccccc3)n2)c1	-8%	0%	8%
CC(C)(C)c1ccc(C(=O)Nc2ccc(N3CCOCC3)cc2)cc1	-8%	0%	8%
CCOC(=O)C1=C(C)NC(=S)NC1C (stereo not drawn)	-3%	0%	?
CCc1cc(-c2[nH]ncc2-c2ccc([N+](=O)[O-])cc2)c(O)cc1OC	20µM*	·	13µM*
COCCCN(C(=S)Nc1ccc(OC)cc1)C(C)c1ccncc1 (stereo not drawn)	-2%	-1%	-11%
S=C(NCCN1CCOCC1)N/N=C/c1c2ccccc2cc2ccccc12	?	-2%	?
CCOCC(=O)Nc1cc(C(=O)Nc2cc(C)cc(C)c2)ccc1Cl	-7%	11µM*	12%
Cc1ccc(SCC(=O)N2N=CCC2c2ccccc2)cc1 (stereo not drawn)	21%	2%	33%
CN1C(=O)C(C)(C)c2cc(S(=O)(=O)N3CCN(c4ccccc4)CC3)ccc21	2%	·	?
C=CCNC(=S)/N=c1/ccccn1CCC	?	·	5µM*
COc1cc(/C=N/NC(=S)NC2CC3CCC2C3)ccc1O (stereo not drawn)	5µM*	·	2µM*
CC1CC(C)CN(CCCNC(=O)c2ccc3c(c2)N(Cc2ccccc2)C(=O)c2ccccc2S3=O)C1 (stereo not drawn)	-17%	·	11µM*
CCCNC(=O)OC[C@@H]1O[C@H](CCO/N=C\C[C@H]2C=C[C@H](OC(C)=O)[C@@H](COC(C)=O)O2)C=C[C@@H]1Oc1ccc(OC)cc1	-2%[10 µM]	·	16%[10 µM]
O=C1CCCC1C(O)c1ccc2ccccc2c1 (stereo not drawn)	-7%	-2%	-9%
CNC(=O)COc1coc(CN2CCN(c3ccc(F)cc3)CC2)cc1=O	-12%	·	1%
CC1(C)CC(=O)N(c2ccc(C#N)cc2)C(=O)C1	-1%	·	10%
